Experimental data: PubChem BioAssay (EPA / NIEHS)
Activity calls are given as the source filed them. How the source made its calls: active means hit-call score of the fitted dose curve at least 0.9, where 1 is the maximum; inactive means score below 0.9.

Read-out: Forkhead box O3 (FOXO3), FOXO3 (gene 2309)
Test: LTEA_HepaRG_FOXO3: Life Technologies and Expression Analysis (LTEA) Assay for Forkhead box O3 (FOXO3) using HepaRG (AID 2283459)
Settings: mRNA level, 48 h; actives raise or lower the signal
Experimental: LTEA_HepaRG is a cell based, multiplexed-readout assay that uses HepaRG, a human liver cell line, with measurements taken at 48 hours after chemical dosing on a 96-well plate.LTEA_HepaRG_FOXO3 is one of 102 assay component(s) measured in the LTEA HepaRG cell culture assay. It is a marker of Cell proliferation, survival, death.Data from the assay component LTEA_HepaRG_FOXO3 was analyzed into 1 endpoint. This assay endpoint, LTEA_HepaRG_FOXO3, was analyzed with bidirectional fitting relative to DMSO as the negative control and baseline of activity. Using a type of inducible reporter, measures of mRNA induction for gain or loss-of-signal activity can be used to understand regulation of transcription factor activity. To generalize the intended target to other relatable targets, this assay endpoint is annotated to the dna binding intended target family, where the subfamily is forkhead box protein.
A total of 1060 chemcials from the ToxCast library were tested in eight-point concentration-response experiments. Cell culture and cytotoxicity assays were conducted at Thermo Fisher Scientific's Custom Services facility (Madison, WI). A single lot of human HepaRG cells (Thermo Fisher Scientific, Frederick, MD) was used for the cell culture experiments. 96-well format collagen type I coated plates of human HepaRG cells were prepared using established methods. Briefly, cryopreserved HepaRG cells were thawed, plated at a density of approximately 100,000 cells/well in HepaRG Thaw, Plate, and General Purpose media (HPRG770, Thermo Fisher Scientific), and incubated for 48 hours. 0.5% DMSO was selected as vehicle control to balance the requisite need of DMSO in HepaRG cultures to maintain differentiation (for example, baseline metabolism, proportions of hepatocytes vs. cholangiocytes), while enabling further hepatic receptor pathway activation (for example, PXR and CAR) in response to chemical exposure. 48 hours after plating, the culture medium was replaced with HepaRG Serum-Free Incudtion Media. Cells were exposed to each test chemical in duplicate and maintained in CO2 incubators for another 48 hours. Chemical plates were thawed to room temperature and 200x concentrations of treatment groups were prepared. 8-point conentration-reponse curves were made with the highest exposure at 100 uM, followed by half-log dilutions, all in 0.5% DMSO. Each test plate contained variouse controls, induction positive controls (1mM phenobarbital), cytotoxicity positive controls ([…] aflatoxin B1), vehicle controls (0.5% DMSO), and total lysis controls (0.5% DMSO). Cell morphology images were taken using an Essen IncuCyte FLR automated microscope, with six 96-well plates imaged in about 24 minutes. Images were captured and exported and JPEG files. Spent culture media was transfered to black-well plates for the LDH assay, and remaining media was sorted at -80 C for later use. Cells were treated with RLT buffer and frozen until shipped for gene expression analysis. Total RNA was isolated from the cell suspension in 75 uL of Buffer RLT (Qiagen, Germantown, MD 20874) by Quintiles/Expression Analysis (Durham, NC) using a custom isolation procedure. Total RNA from each plate well was transferred to a preamplification plate. Fluidigm's 96.96 Dynamic ArrayTM (Fluidigm, Amsterdam, the Netherlands) technology was used for gene expression analyses by quantitative reverse transcription polymerase chain reaction (qRT-PCR, performed by Quintiles/Expression Analysis, Durham, NC)89. Standard TaqManTM Assays (Applied Biosystems/ThermoFisher Scientific, Foster City, CA) were used to assess the expression of 93 genes selected based on their selectivity and sensitivity to important hepatic receptors known to be modulated by environmental chemicals; importance in human hepatocyte functionality; and hepatotoxicity. […]

Structure (SMILES) | outcome | AC50
O=C(O)c1cccc(C[C@@H]2COc3ccc(OCc4nc5cc(F)ccc5s4)cc3[C@@H]2O)c1 | inactive | 
Cn1c(=O)c2[nH]cnc2n(C)c1=O | inactive | 
CCCCCCCCCC | inactive | 
NNC(=O)c1ccncc1 | inactive | 
CCCCOC(=O)c1ccccc1 | inactive | 
CCCCCCOC(=O)CC(CC(=O)OCCCCCC)(OC(=O)CCC)C(=O)OCCCCCC | inactive | 
c1ccc2ncccc2c1 | inactive | 
CC(C)CCCCCCOC(=O)C1CCCCC1C(=O)OCCCCCCC(C)C (stereo not given) | inactive | 
CCCCN1C(=O)[C@@H]([C@H](O)C2CCCCC2)NC(=O)C12CCN(Cc1ccc(Oc3ccc(C(=O)O)cc3)cc1)CC2 |  | 4.14 µM (active)
OC(Cn1cncn1)(Cn1cncn1)c1ccc(F)cc1F | inactive | 
COc1cc2c(c(OC)c1OC)-c1ccc(OC)c(=O)cc1[C@@H](NC(C)=O)CC2 | inactive | 
CCCC(CCC)C(=O)O | inactive | 
CCCOc1ccc(S(=O)(=O)N2CCN(CC)CC2)cc1-c1nc2c(CC)n(Cc3ccccn3)nc2c(=O)[nH]1 | inactive | 
CCCCCCCC/C=C\CCCCCCCC(=O)OC[C@@H](O)[C@H]1OC[C@H](O)[C@H]1O | inactive | 
OC(CCl)CCl | inactive | 
O=S1(=O)CCCO1 | inactive | 
O=S(=O)(O)c1ccc(N=Nc2c(O)ccc3cc(S(=O)(=O)O)ccc23)cc1 | inactive | 
NC(N)=O | inactive | 
NC(=O)N(O)[C@@H]1COc2cc(OCc3ccccc3)ccc21 | inactive | 
C[C@@H](Oc1ccc(CNC(=O)c2cccnc2Oc2ccc3c(c2)OCO3)c(F)c1)C(=O)O | inactive | 

Structure (SMILES) | outcome | AC50
Cn1cc[nH]c1=S | inactive | 
Cc1ncc([C@@H](CCCCCCc2ccc3c(n2)NCCC3)CC(=O)O)cn1 | inactive | 
CC(C)C(=O)Nc1ccc([N+](=O)[O-])c(C(F)(F)F)c1 | inactive | 
CCCCCCCC1CCC(=O)O1 (stereo not given) | inactive | 
NC(=O)N1c2ccccc2C=Cc2ccccc21 | inactive | 
CC(=O)c1ccccc1 | inactive | 
CCOc1ccc2[nH]cc(C(=O)NCc3ccccc3)c(=O)c2n1 | inactive | 
CCCCCOC(C)=O | inactive | 
OCCNCCO | inactive | 
OCc1ccccc1 | inactive | 
COc1cc(C(C)C)c2c(c1)S(=O)(=O)N(COc1cc(=O)n3cccc(OCCN4CCCCC4)c3n1)C2=O |  | 19.4 µM (active)
c1ccc2c(c1)-c1cccc3c1c-2cc1ccccc13 |  | 4.9 µM (active)
CCc1ccc(O)c(C(C)(C)C)c1 | inactive | 
OCCOCCOCCO | inactive | 
CCc1cccc(CC)c1N | inactive | 
OCC(CO)(CO)CO | inactive | 
OC[C@H]1O[C@@H]2O[C@H]3[C@H](O)[C@@H](O)[C@@H](O[C@H]4[C@H](O)[C@@H](O)[C@@H](O[C@H]5[C@H](O)[C@@H](O)[C@@H](O[C@H]6[C@H](O)[C@@H](O)[C@@H](O[C@H]7[C@H](O)[C@@H](O)[C@@H](O[C@H]1[C@H](O)[C@H]2O)O[C@@H]7CO)O[C@@H]6CO)O[C@@H]5CO)O[C@@H]4CO)O[C@@H]3CO | inactive | 
CC[C@H](C)C(=O)O[C@H]1C[C@H](O)C=C2C=C[C@H](C)[C@H](CC[C@@H](O)C[C@@H](O)CC(=O)O)[C@H]21 | inactive | 
CCOC(N)=O | inactive | 
CC(C)CC(C)O (stereo not given) | inactive | 
